# According to PubChem BioAssay:
# Values without a mark were called inactive. How the calls were made is not given here.
# Tested on: Aerobactin synthetase IucA (Klebsiella pneumoniae hvKP1)
# Assay: IucA enzyme inhibition, primary screen, biochemical, Spectrum library (AID 1346200);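 further: 100% = wells without compound and 0% = wells lacking enzyme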
# Conditions: malachite green pyrophosphate, A620, at 8 µM, stronger effect = lower value
row,SMILES,activity remaining [%]
1,CC(C)/C(O)=C1/C(=O)O[C@@H](c2ccoc2)[C@]2(C)C(O)[C@@H](O)[C@@]34OC5(C)OC67CC(C)(C(O)[C@]6(O)[C@@H](O)[C@]3(O5)C12)[C@H](CC(=O)O)[C@]74C (some centres undefined),92.7
2,NCCC(=O)N[C@@H](Cc1cnc[nH]1)C(=O)O,106
3,Nc1nc2c(c(=O)[nH]1)NC(CNc1ccc(C(=O)N[C@H](CCC(=O)O)C(=O)O)cc1)=CN2,102
4,C#CCCCCCCCCCCCC(O)CC(O)COC(C)=O (centres undefined),109
